PubChem BioAssay AID686979 (National Center for Advancing Translational Sciences (NCATS), 2013)
Screen size: about 420,000 compounds; about 50,000 (12%) were called active. Another 26% or so got no clear call; they are omitted. Calls follow the shape of the dose curve; as a rule, active = well fitted inhibition curve with a large enough effect; inconclusive = small, poorly fitted or top-dose-only effect; inactive = flat fitted curve, though single readings scatter. Shown is part of a subset that was picked to be rich in actives. Entries that show only a call come without a potency.

Experiment: qHTS for Inhibitors of human tyrosyl-DNA phosphodiesterase 1 (TDP1): qHTS in cells in presence of CPT; also: nearly all actives have a fitted effect of over 55% in size
Conditions: chicken DT40 Tdp1-/-;hTDP1 cells + 20 nM CPT, ATP luminescence, 48 h; series mostly up to 46.2 µM
How it was run: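 Cell growth measured by CellTiter-Glo luminescence after a minimum 48 h, 37 C compound exposure with 20 nM CPT in Tdp1-knockout DT40 cells stably expressing hTDP1, seeded 400/well; qHTS titration format.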
Potency is read from the fitted curve at half-maximal effect.

| Structure (SMILES) | Potency |
| --- | --- |
| CCOc1c2ccc(C(=O)NCc3ccc4c(c3)OCO4)cc2nn1C | inactive |
| COc1cc(NC(=O)c2nc3ccccc3nc2C)cc(OC)c1OC | inactive |
| O=c1c(-c2ccccc2)coc2c(CN3CCOCC3)c(O)ccc12 | inactive |
| COc1ccc2c(c1)C(=O)Nc1cc(Cl)ccc1N2 | inactive |
| O=C(CN(C(=O)CNC(=O)c1cccs1)c1cccc(F)c1)NC1CCCCC1 | inactive |
| CCCOc1ccc(Cc2c(O)nc(N)[nH]c2=O)cc1C | inactive |
| COc1cc(CNC(=O)c2cc3n(n2)CCCN(Cc2cccc(F)c2)C3=O)cc(OC)c1OC | 16.4 µM (active) |
| Cc1cc(Oc2ccc(Cl)cc2)nc(SCC(=O)c2ccccc2)n1 | 23.1 µM (active) |
| Clc1ccc2nc(-c3ccccc3)nc(C(Cl)Cl)c2c1 | 0.164 µM (active) |
| Cc1ccc(NC(=O)Cc2nc(COC(=O)C(C)NS(=O)(=O)c3ccc(C)cc3)cs2)cc1 (configuration not stated) | inactive |
| CCCOc1ccc(C2c3c(-c4ccccc4O)n[nH]c3C(=O)N2Cc2cccnc2)cc1 (configuration not stated) | 23.1 µM (active) |
| Cc1ccc(Cn2cc(CN3CC(N4CCN(C)CC4)CS3(=O)=O)nn2)cc1 (configuration not stated) | inactive |
| CC(C)(C)NC(=O)NC(=O)COC(=O)C1c2ccccc2Oc2ccccc21 | inactive |
| COc1ccccc1CNC(=O)[C@@H]1CCCN1C(=O)[C@@H]1Cc2ccccc2CN1C(=O)OC(C)(C)C | 18.4 µM (active) |
| O=C1CC[C@@H]2CC3(C[C@@H]4CCN1[C@H]24)Nc1cc([N+](=O)[O-])ccc1NC3=NC1CCCCC1 (some centres not stated) | inactive |
| Cc1cc(C)c(NC(=O)C[N+](C)(C)CC(O)COc2cccc3ccccc23)c(C)c1 (configuration not stated) | 18.4 µM (active) |
| O=C(Nc1ccccc1C(F)(F)F)c1nc(S(=O)(=O)Cc2ccccc2F)ncc1Cl | 0.562 µM (active) |
| Cc1ccc2c(=O)cc(C(=O)NCCc3ccc(S(N)(=O)=O)cc3)oc2c1C | inactive |
| O=C(NCc1ccccc1)c1ccc2c(c1)nc1n2CCCCC1 | inactive |

| Structure (SMILES) | Potency |
| --- | --- |
| Cc1[nH]c(=O)c(C(=O)/C=C/c2ccccc2)c2c1CCCC2 | 5.8 µM (active) |
| Cc1sc2ncn(CC(=O)NCCN(C)C)c(=O)c2c1S(=O)(=O)N1CCC(C)CC1 | inactive |
| CCN1C(=O)N[C@@H](c2ccccc2)[C@H](C(C)=O)[C@H]1C | inactive |
| O=C(NCc1cccnc1)c1nc(-c2cccs2)no1 | inactive |
| COc1ccc(N(C)C(=O)C2CCN(S(=O)(=O)c3cccc4nsnc34)CC2)cc1 | inactive |
| Cc1nn(-c2ccccc2)c(Cl)c1/C=N/NC(=O)c1nn(C)cc1[N+](=O)[O-] | inactive |
| Cn1cnc([N+](=O)[O-])c1Sc1n[nH]c(N)n1 | inactive |
| CCN(CC)C(=O)c1sc(NC(=O)c2ccco2)c(C#N)c1C | inactive |
| CC(C)N(Cc1ccccc1)C(=S)Nc1ccc(OC(F)F)cc1 | inactive |
| CCCCn1c(SCC(=O)NCCc2ccc(OC)c(OC)c2)nc2c1c(=O)n(C)c(=O)n2C | inactive |
| CC(=O)Nc1cccc(-c2nc3ccccc3s2)c1C | inactive |
| CCC(C)N1C(=O)S/C(=C/c2ccc(Sc3nc4ccccc4[nH]3)o2)C1=O (configuration not stated) | 14.6 µM (active) |
| CC(C#N)(NC(=O)CN1CCN(S(=O)(=O)c2cc(C(F)(F)F)ccc2Cl)CC1)C1CC1 (configuration not stated) | inactive |
| CCc1cccc(C)c1NC(=O)COC(=O)CNC(=O)c1cccs1 | inactive |
| COc1ccccc1/C=N\Nc1cc(C)nc(-n2nc(C)cc2C)n1 | 6.51 µM (active) |
| COc1ccc(NC(=O)CN(C)CC(=O)Nc2cccc(C(F)(F)F)c2)cc1 | inactive |
| O=C(Cc1ccc(Cl)cc1)c1ccccc1 | inactive |
| COc1cccc(NC(=O)C2(C)CCN2Cc2ccccc2Cl)c1 (configuration not stated) | 25.9 µM (active) |
| O=C(CCN1C(=O)c2ccccc2C1=O)NCCCn1ccnc1 | inactive |

| Structure (SMILES) | Potency |
| --- | --- |
| C[C@H](NC(=O)c1nc[nH]c1C(=O)NCC(=O)OC(C)(C)C)C(=O)OCc1ccccc1 | inactive |
| CC1=CC=CC2=N/C(=N\S(=O)(=O)c3ccc(F)cc3F)c3ccccc3CN12 | inactive |
| COc1ccc2cc(C(=O)O)n(CC(=O)c3ccccc3)c2c1 | inactive |
| CC1(C(=O)NS(=O)(=O)c2ccccc2)CCN1C(=O)C/C=C/c1ccccc1 (configuration not stated) | inactive |
| O=C(NCc1ccc2c(c1)OCO2)C(=O)NCC1OCCN1S(=O)(=O)c1ccc(F)cc1 (configuration not stated) | inactive |
| CC1CC(C)CN(CCCNC(=O)Cn2ncc3c([nH]c4ccccc43)c2=O)C1 (configuration not stated) | inactive |
| COC(=O)CCNC(=O)c1ccc2[nH]c(C)c(C)c2c1 | inactive |
| Cc1ccccc1NC(=O)c1cc2c([nH]c1=O)CC(C)(C)CC2=O | inactive |
| CNc1ccc(-c2nc(-c3ccccc3C)no2)cc1[N+](=O)[O-] | inactive |
| CCCCCc1ccc(-c2ccc(C(=O)O)cc2)nc1 | inactive |
| NC(=O)c1ccc(Nc2ccc3c(c2)CCC3)c([N+](=O)[O-])c1 | inactive |
| CCOC(=O)c1cnc(-n2nc(C)cc2C)nc1-n1nc(C)cc1C | inactive |
| CCOC(=O)c1cnc(SC)nc1Sc1ccc(Cl)cc1Cl | inactive |
| CCCCCC1CC(COc2ccccc2)OC1=O (configuration not stated) | inactive |
| COc1cc(NC(=O)C2=CC(c3ccco3)=NS(=O)(=O)N2C)cc(OC)c1OC | inactive |
| Cc1ccc(CNC(=O)COC(=O)C2CCC2)cc1 | inactive |
| COc1cc(/C(=C/c2ccccc2)c2ccccc2)c2c(c1)oc1ccccc12 | inactive |
| CCN(CCCNC(=O)c1c(C)oc2ncn(CC(C)C)c(=O)c12)Cc1ccccc1 | inactive |
| COc1ccc(C(=O)NC2=NCCS2)c(OC)c1 | inactive |
